Mdm2-MdmX inh: inhibitors of human Mdm2-MdmX association, primary screen, cell-based, luminescence, split luciferase, SaOS-2, uHTS; Protein Mdm4 (Homo sapiens) + E3 ubiquitin-protein ligase Mdm2 (Homo sapiens), …; SaOS-2 split-luciferase Mdm2/MdmX complementation; inhibition, % at 8 µM; actives 3% (n = 330,000); AID 485346, 2010;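 active = inhibition of at least 50% at 8 µM in the primary screen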
Target sequence (O15151 whole entry, looked up): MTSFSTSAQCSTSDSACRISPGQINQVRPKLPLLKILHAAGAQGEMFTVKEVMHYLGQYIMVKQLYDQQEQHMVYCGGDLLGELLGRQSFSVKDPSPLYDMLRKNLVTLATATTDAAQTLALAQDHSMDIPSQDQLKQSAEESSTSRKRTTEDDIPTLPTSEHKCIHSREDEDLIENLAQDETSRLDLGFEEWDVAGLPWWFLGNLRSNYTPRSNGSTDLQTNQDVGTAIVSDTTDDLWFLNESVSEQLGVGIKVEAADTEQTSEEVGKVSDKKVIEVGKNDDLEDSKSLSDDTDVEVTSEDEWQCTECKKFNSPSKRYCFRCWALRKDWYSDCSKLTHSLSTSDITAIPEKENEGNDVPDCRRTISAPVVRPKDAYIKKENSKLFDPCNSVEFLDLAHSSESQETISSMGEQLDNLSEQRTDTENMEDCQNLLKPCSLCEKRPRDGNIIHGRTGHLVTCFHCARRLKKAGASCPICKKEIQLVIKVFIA
Target sequence (Q00987 whole entry, looked up): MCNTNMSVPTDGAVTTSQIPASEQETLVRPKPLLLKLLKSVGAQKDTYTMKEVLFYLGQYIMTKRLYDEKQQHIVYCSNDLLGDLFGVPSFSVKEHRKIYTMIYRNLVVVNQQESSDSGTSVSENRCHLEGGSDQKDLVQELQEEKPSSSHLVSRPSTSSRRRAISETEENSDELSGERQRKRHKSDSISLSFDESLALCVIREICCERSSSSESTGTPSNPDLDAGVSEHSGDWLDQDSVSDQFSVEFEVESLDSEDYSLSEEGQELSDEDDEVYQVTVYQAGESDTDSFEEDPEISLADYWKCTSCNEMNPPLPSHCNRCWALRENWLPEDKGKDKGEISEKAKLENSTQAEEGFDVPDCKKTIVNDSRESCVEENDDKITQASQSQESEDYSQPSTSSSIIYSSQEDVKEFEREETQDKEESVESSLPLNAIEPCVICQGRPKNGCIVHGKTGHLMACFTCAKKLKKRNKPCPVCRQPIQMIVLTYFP
CSC inhib: cancer stem cell viability inhibitors, primary screen, luminescence | cancer stem cell-like cells viability | inhibition, % at 7.5 µM | actives 1.1% (n = 300,000) | AID 2717, 2010; in the data active = inhibition above about 75%; tested in HMLE shEcad cells
Beta cell apopt: inhibitors of cytokine-induced beta cell apoptosis, primary screen, luminescence. INS-1E cytokine-induced death, ATP luminescence, 48 h; percent of positive-control rescue, neutral wells zero. protection from apoptosis, % (no concentration beside the values). actives 0.8% (n = 300,000). AID 435005, 2010;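 active = Every replicate reaches about 75%, or at least half do and their mean reaches it too, limit read from the data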;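 also: 0% = cytokine-treated negative control wells and 100% = positive control rescue; higher means more ATP so stronger rescue from cytokine killing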
Jurkat NFkB inh: inhibitors of induced NF-kB luciferase reporter, primary screen, TCR NF-kB activation inhibitor project, cell-based, luminescence, uHTS; inhibition, % at 4 µM; actives 0.53% (n = 330,000); AID 435003, 2010; Jurkat, PMA/ionomycin-induced NF-kB luciferase reporter; in the data active = inhibition above about 50%
697 NFkB inh: inhibitors of PMA/ionomycin-induced NF-kB reporter, 697 cells, primary screen, B-cell NF-kB inhibitor project, cell-based, luminescence, uHTS | 697 B-cell NF-kB luciferase reporter, 16 h | inhibition, % at 4 µM | actives 0.33% (n = 330,000); in the data active = inhibition above about 35%
Gli-Sufu antag: Gli-Sufu pathway antagonists, primary screen, luciferase luminescence, Sufu-KO-LIGHT cells, uHTS; Sufu-KO-LIGHT fibroblasts, Gli luciferase reporter luminescence; inhibition, % at 5 µM; actives 0.74% (n = 340,000); AID 588413, 2011;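 active = inhibition above about 55%, limit read from the data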;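 also: 0% = DMSO-treated cells and 100% = wells with medium but no cells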
Gli-Sufu confirm: Gli-SUFU pathway antagonists, confirmation, single concentration, luciferase luminescence, Sufu-KO-LIGHT cells; inhibition, % at 5 µM; AID 602428, 2012; Gli luciferase reporter; shares compounds with Gli-Sufu antag; actives 40% (n = 2,500);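 active = mean inhibition at 5 µM reaching about 45%, limit read from the data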;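 also: plate controls were DMSO-treated cells for no effect and wells lacking cells for full effect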
SufuKO cytotox: cytotoxicity in Sufu-KO-LIGHT cells, confirmation, cytotoxicity control for Gli-SUFU antagonist project, cell-based, ATP luminescence, single concentration; actives 32% (n = 2,500); AID 651994, 2013; cytotoxicity, % at 5 µM; shares compounds with Gli-Sufu antag;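 active = mean cytotoxicity at 5 µM above about 25%, limit read from the data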;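 also: cells exposed to compound overnight for roughly 16 to 18 hours; plate controls were DMSO wells with cells for no effect and medium without cells for full effect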
Wnt3a cs: Wnt3a reporter signal inhibition, confirmation, counter-screen for Gli-SUFU antagonist project, Wnt-LIGHT cells, luminescence, single concentration; Wnt3a-driven luciferase reporter; inhibition, % at 6.25 µM; actives 20% (n = 2,500); AID 651995, 2013; shares compounds with Gli-Sufu antag;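 active = mean inhibition above about 25%, limit read from the data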
The depositor's hits bear a star; . = not tested or not shown. A selection: hits, their analogues and other compounds. The true share with any hit is near 4.5%.

SMILES	Mdm2-MdmX inh	CSC inhib	Beta cell apopt	Jurkat NFkB inh	697 NFkB inh	Gli-Sufu antag	Gli-Sufu confirm	SufuKO cytotox	Wnt3a cs
CSCCC(NC(=O)c1ccc([N+](=O)[O-])cc1Cl)C(=O)OC(C)C(=O)NCc1ccco1 (stereo not given)	6	-2	-1	-5	18	-9	.	.	.
Fc1ccc(-n2cc(-c3ccccc3)[n+]3c2SCC3)cc1	1	-14	17	2	-4	46	.	.	.
Cc1cc(C(C)(C)C)ccc1OCCn1ccnc1	10	7	9	7	-15	55*	30	6	-10
CCOC(=O)c1ccc(N2C(=O)c3n[nH]c(-c4ccco4)c3C2c2cccc([N+](=O)[O-])c2)cc1 (stereo not given)	2	-4	3	1	-8	99*	17	4	-21
CCCc1cc(C(=O)Nc2ccc(C)cc2)no1	-118	9	-1	-129	-49	-22	.	.	.
COc1ccc(CCNC(=S)NC(=O)c2cc(OC)c(OC)c(OC)c2)cc1OC	9	-5	-1	8	-6	50	18	9	2
CCOC(=O)Cn1c(Br)nc2c1c(=O)[nH]c(=O)n2C	4	-5	-8	-9	5	99*	12	7	-15
CCCN(CCC)C(=O)CSc1nc2n[nH]c(C)c2c(=N)n1-c1ccc(OCC)cc1	33	-17	17	31	-45	18	.	.	.
C/C(=N\O)C(C)(C)Nc1ccccc1F	-13	-8	-5	-1	4	96*	10	13	-27
O=C(Nc1c(C(=O)C2CC2)oc2ccccc12)c1ccc(Cl)cc1	21	4	9	-12	-8	86*	15	12	-18
Cc1cccc(NC(=O)COc2cccc3c2CCN(C)C3=O)c1C	15	-5	1	0	22	39	.	.	.
COc1ccc(/C=C(/NC(=O)c2ccccc2)C(=O)N/N=C/c2ccc3c(c2)OCO3)cc1OC	.	.	.	.	.	84*	18	0	-7
COc1ccc(F)cc1COc1nc(C)nc2ccccc12	3	5	-6	-10	6	61*	19	9	11
COC(=O)c1ccc(CSCc2ccc(C#N)cc2)cc1	-18	-12	1	-3	-10	.	.	.	.
COc1ccc(-c2ccc(=O)n(CC(=O)NCC3COCCO3)n2)cc1 (stereo not given)	10	-13	0	2	-7	-3	.	.	.
Nc1ccc(O)cc1C(=O)OCC(=O)c1ccc(C2CCCCC2)cc1	.	70	-1	.	.	66*	66*	33*	29*
O=c1ncn(-c2ccccc2C(F)(F)F)c2ncccc12	33	-3	0	-19	-11	0	.	.	.
CN1CCC(=C2c3ccccc3Sc3ccccc32)CC1	.	.	.	.	.	56*	33	37*	-43
CCCCOC(=O)C[N+](C)(C)CCOC1CC2CCC1(C)C2(C)C (stereo not given)	12	4	9	3	-15	69*	72*	37*	2
CCn1cc(CN2CCC(n3nccc3NC(=O)CCc3ccccc3)CC2)cn1	21	8	-1	9	12	84*	34	12	9
Cc1cc(C)nc(/N=C(\N)Nc2ccccc2-c2ccccc2)n1	39	20	15	35	-63	60*	43	12	-16
CN(C)CCCN(C(=O)c1ccc(S(=O)(=O)N2CCc3ccccc32)cc1)c1nc2ccc(F)cc2s1	34	-4	-7	-2	8	20	.	.	.
COc1cccc2sc(=NC(=O)CS(=O)(=O)c3ccc(F)cc3)n(C)c12	10	6	.	-18	-17	61*	53*	29*	14
CC(Sc1ncccn1)C(=O)N1CCc2ccccc21 (stereo not given)	22	.	.	8	22	23	.	.	.
CCC1(O)CC2CN(CCc3c([nH]c4ccccc34)C(C(=O)OC)(c3cc4c(cc3OC)N(C=O)C3C(O)(C(=O)OC)C(OC(C)=O)C5(CC)C=CCN6CCC43C65)C2)C1 (stereo not given)	.	.	.	.	.	55	63*	65*	-8
SMILES	Mdm2-MdmX inh	CSC inhib	Beta cell apopt	Jurkat NFkB inh	697 NFkB inh	Gli-Sufu antag	Gli-Sufu confirm	SufuKO cytotox	Wnt3a cs
COc1cc(NCc2ccccc2O)c2ncccc2c1	32	.	.	10	-5	1	.	.	.
CCCCN=C1NN=C(c2ccc3c(c2)OCCO3)CS1	-39	-12	.	-34	-74	-27	.	.	.
C[N+]1(CC(=O)OC2CCCCCCCCCCC2)CCCC1	10	67	5	-2	-7	65*	56*	29*	-30
COc1ccc(OC)c(Nc2ncnc3ccccc23)c1	8	-20	-13	-7	-41	-6	.	.	.
COc1ccc(NC(=S)N2CCC(Cc3ccccc3)CC2)cc1	19	4	19	-6	21	62*	45	10	13
COc1cc(OC)cc(C(=O)N/N=C(\C)CC(=O)Nc2ccccn2)c1	-38	9	4	-10	5	27	.	.	.
CC[n+]1c(/C=C/Nc2ccccc2)sc2ccccc21	18	-5	60	-5	16	68*	81*	37*	30*
CC(C)c1ccc(NC2CCCN(C(=O)C3=NN(C)C(=O)CC3)C2)cc1 (stereo not given)	28	-7	4	-12	6	1	.	.	.
COc1ccc(C(=O)NCCc2nnc3ccc(SCC(=O)N4CCCC4)nn23)cc1	19	4	.	-8	8	-5	.	.	.
COc1cccc(-c2ccc(C#N)c(SCC(=O)NCc3ccco3)n2)c1	28	-11	-8	-14	-37	10	.	.	.
CCN(CCCNC(=O)COc1cc(=O)n(C)c2ccccc12)c1ccccc1	21	-11	-4	13	7	22	.	.	.
O=C(Nc1ccc(Cl)c(Cl)c1)c1ccc(Cl)c(Cl)c1	12	14	3	-70	-91	-51	.	.	.

Assay outcomes (PubChem)
